Data from PubChem BioAssay.
Calls of active or inactive are those of the source.

Assays:
[1] = tested on: XIP peptide (Xip251-270) binding; test: XIP fragment 251-270 binding compounds – biochemical, small-molecule microarray, fluorescence 635/667 nm, 0.1 µg/mL protein, primary screen (AID 1182); settings: fluorescent protein binding, 635 nm, higher = more signal, called active from +8 up or from −8 down
[2] = tested on: XIP peptide (Xip251-270); test: compounds binding XIP fragment 251-270 – biochemical, small-molecule microarray, fluorescence 635/667 nm, 0.5 µg/mL protein, primary screen (AID 1183); settings: fluorescence 635 nm, higher = more signal
[3] = blood-stage malaria parasite viability loss – strain 3D7, DAPI fluorescence, 100 nL, primary screen (AID 1184);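 note: parasites grown inside human red blood cells in medium with human serum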; settings: P. falciparum 3D7 growth, 3 d, higher = more signal
[4] = target: Homeobox protein Hox-A13 (Mus musculus) (UniProt Q62424); test: disruptors of Hoxa13 oligonucleotide interaction – biochemical, fluorescence polarization, labeled oligonucleotide, primary screen (AID 1185); settings: Hoxa13:DNA binding, 15 min, higher = more signal, called active from +8 up or from −8 down
Sequence of Homeobox protein Hox-A13 (Mus musculus) (Q62424 whole entry, looked up): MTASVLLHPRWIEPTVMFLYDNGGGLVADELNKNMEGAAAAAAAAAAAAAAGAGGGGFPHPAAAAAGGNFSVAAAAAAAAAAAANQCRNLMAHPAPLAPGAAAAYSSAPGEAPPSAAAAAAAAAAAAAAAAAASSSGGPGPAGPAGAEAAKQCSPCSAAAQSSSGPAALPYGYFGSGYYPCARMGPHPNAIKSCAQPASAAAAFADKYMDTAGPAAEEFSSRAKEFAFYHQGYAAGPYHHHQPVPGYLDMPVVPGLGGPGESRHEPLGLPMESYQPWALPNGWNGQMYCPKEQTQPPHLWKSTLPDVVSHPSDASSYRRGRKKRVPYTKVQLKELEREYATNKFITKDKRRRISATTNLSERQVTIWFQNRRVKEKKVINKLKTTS

Compound	composite z-score [1]	composite z-score [2]	z-score [3]	z-score [4]
CCOC(=O)CCN1C(=O)[C@H]2[C@H]3[C@H](O)[C@H](O)CC(=NOCC(C)C)[C@@H]3CC[C@H]2C1=O	-0.0503 (inactive)	0.203	-0.379	-3.95 (inactive)
COC(=O)CC=C[C@@H](C)[C@@H](C=NOC[C@@H](C)[C@H](OCc1ccccc1)C(C)C)OC	0.0918 (inactive)	-0.0012	-0.469	-3.36 (inactive)
CC(CCN1CCc2nc(-c3ccccc3)c(-c3ccccc3)cc2C1)=NO[C@@H](C)c1cc(-c2c(C)cc(C)cc2C)no1	1.27 (inactive)	0.416	-1.31	0.713 (inactive)
C=CC[C@@H]1C=C[C@H](ON=C(C)CCN2CCCCc3nc(C)c(C)cc32)[C@@H](CO)O1	-0.167 (inactive)	0.143	-0.784	-4.55 (inactive)
CCOC(=O)CCN1C(=O)[C@H]2[C@H]3[C@H](O)[C@H](O)CC(=NO[C@@H]4O[C@H](CO)[C@@H](O)[C@H](O)[C@H]4O)[C@@H]3CC[C@H]2C1=O	0.557 (inactive)	0.632	0.434	0.142 (inactive)
CC=CC1=C(CO)[C@H](O)[C@H]2O[C@H]2[C@@H]1O	0.353 (inactive)	0.374	0.0425	-0.101 (inactive)
O=C1[C@H]2[C@H]3[C@H](O)[C@H](O)CC(=NOC[C@@H](O)COCc4ccco4)[C@@H]3CC[C@H]2C(=O)N1c1cccc(Oc2ccccc2)c1	0.2 (inactive)	-0.344	0.48	-5.57 (inactive)
COC(=O)CC=C[C@@H](C)[C@@H](C=NOC[C@@H](O)[C@H]1O[C@@H]2OC(C)(C)O[C@@H]2[C@H]1O)OC	-0.33 (inactive)	-0.0618	0.364	0.321 (inactive)
CC(=O)OC[C@H]1O[C@H](CC=NOC[C@@H](O)COCc2ccco2)C=C[C@@H]1OC(C)=O	0.084 (inactive)	0.479	0.466	-0.226 (inactive)
O=C1C[C@H](c2ccccc2)[C@H](c2ccc(Br)cc2)O1	-0.112 (inactive)	-0.0581	0.467	-0.403 (inactive)
CC(C)=NO[C@@H](C)c1cn([C@H](CO)Cc2ccccc2)nn1	-0.407 (inactive)	0.241	0.412	1.06 (inactive)
O=C1C=C[C@@H](O)[C@@H]2[C@@H]3C(=O)N(c4cccc(Oc5ccccc5)c4)C(=O)[C@@H]3CC[C@@H]12	-0.0205 (inactive)	0.528	-1.46	-0.827 (inactive)
CCN1C(=O)[C@H]2[C@H]3[C@H](O)[C@H](O)CC(=NO[C@H](C)c4cn([C@@H]5COC[C@H]5O)nn4)[C@@H]3CC[C@H]2C1=O	0.0118 (inactive)	-0.629	0.202	-0.803 (inactive)
